Results on 21 compounds are retold here after PubChem BioAssay (NCI).

A short description of test [1]: NCI Yeast Anticancer Drug Screen. Data for the rad50 strain (AID 155).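 Also: 0% = growth of vehicle-only cultures of the same strain.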 The conditions noted are these: S. cerevisiae rad50 strain growth inhibition; at 50.0 µM; hits give high values. A digest of the protocol:
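DNA repair mutant yeast, compound exposure, growth read-out; inhibition is taken relative to vehicle.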

The nature of test [2]: NCI Yeast Anticancer Drug Screen. Data for the mec2-1 strain (AID 157). The conditions noted are these: S. cerevisiae mec2-1 strain, at 50.0 µM, hits give high values. A digest of the protocol:
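Compounds were applied to mec2-1 yeast cells. Their growth was then compared with that of vehicle-treated cultures to give growth inhibition.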

Test [3] in a line: NCI Yeast Anticancer Drug Screen. Data for the sgs1 mgt1 strain (AID 161).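 Also: 0% = growth of cultures given vehicle only.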 To be noted: S. cerevisiae sgs1 mgt1 strain, at 50.0 µM, hits give high values. A digest of the protocol:
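Compounds are added to genetically altered yeast, and growth is compared with cultures given vehicle alone to give percent inhibition.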

Test [4] is described as follows: NCI Yeast Anticancer Drug Screen. Data for the cln2 rad14 strain (AID 165).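 Also: 0% = growth equal to vehicle treated cultures.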 To be noted: S. cerevisiae cln2 rad14 strain, at 50.0 µM, hits give high values. A digest of the protocol:
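Strain: cln2 rad14 yeast, altered in cell cycle control and DNA damage repair. Read-out: growth inhibition vs vehicle.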

The nature of test [5]: NCI Yeast Anticancer Drug Screen. Data for the bub3 strain (AID 167). To be noted: S. cerevisiae bub3 mutant strain, at 50.0 µM, hits give high values. A digest of the protocol:
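In this screen, a yeast mutant lacking normal mitotic checkpoint function is challenged with compound. Relative growth versus vehicle gives the inhibition value.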

A short description of test [6]: NCI Yeast Anticancer Drug Screen. Data for the mlh1 rad18 strain (AID 175). To be noted: S. cerevisiae mlh1 rad18 strain growth inhibition; at 50.0 µM; hits give high values. A digest of the protocol:
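A repair-deficient yeast strain is exposed to test compound, and growth is scored relative to vehicle-treated controls.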

The structures appear in SMILES notation. About 79,000 compounds went through this panel and 15% of them were active in at least one assay; those are over-represented in the sample as a whole. A number with no mark means an inactive call. Activity calls are given as the source filed them. Rule as the data show it: active = growth inhibition above about 70%; inactive = the rest.

As for `COc1ccc(N)cc1CO`, the growth inhibition is 8.85% in test [1]; -9.85% in test [2]; -15.3% in test [3]; -17.1% in test [4]; -12.3% in test [5]; 12.7% in test [6].
For `CN1C(c2ccco2)NC(=O)C12CCN(Cc1ccccc1)CC2` (stereo unspecified), the growth inhibition in test [1] was 24.8%; in test [2], 7.25%; in test [3] it was 15.2%; in test [4], 10.2%; in test [5] it was 16.8%; in test [6], 16.1%.
As to `CCOC(=O)C(C(=O)CC)=P(c1ccccc1)(c1ccccc1)c1ccccc1`, the growth inhibition in test [1] was 3.35%; in test [2] it was 17.4%; in test [3], -20.1%; in test [4] it was -9.4%; in test [5], -9.9%; in test [6], 23.2%.
With `Cc1c(-c2ccc3c(c2)COC3)sc(N)c1C#N`, the growth inhibition was 4.7% in test [1]; -4.3% in test [2]; 27.2% in test [3]; 24.3% in test [4]; 47.8% in test [5]; -5.4% in test [6].
For `COC(=O)C(C#N)=C(C)C`, the growth inhibition in test [1] was 2.3%; in test [2] it was -23.6%; in test [3] it was 16.9%; in test [4] it was 19.9%; in test [5] it was 0.05%; in test [6], 7.95%.
With `O=C1OC(=O)C2C3C=CC(C4C=C(C5CC5)C43)C12` (stereo unspecified), the growth inhibition in test [1] is 9.8%; in test [2] it was -4.05%; in test [3], -4.1%; in test [4], -22.9%; in test [5], -5.5%; in test [6] it was 5.2%.
Take `[Br][Pt+2][Br].[NH-]c1ccc(F)cc1.[NH-]c1ccc(F)cc1`: the growth inhibition in test [1] was 34.9%; in test [2], 9.2%; in test [3] it was 5.4%; in test [4], -8.3%; in test [5], -4.75%; in test [6], 24.9%.
`COc1ccc(C(=O)c2cccc(C(=O)c3ccc(OC)cc3)c2)cc1`: the growth inhibition in test [1] is -13.1%; in test [2], -19.4%; in test [3] it was -3.5%; in test [4], -0.9%; in test [5], -13.5%; in test [6] it was -4.15%.
For the compound `CCCCN=C1NC(N)=NC(C)(C)N1`, the growth inhibition was -0.1% in test [1]; -0.35% in test [2]; -0.75% in test [3]; -37.5% in test [4]; -13.3% in test [5]; -18.9% in test [6].
Turning to `CCCC(=O)Oc1c(Cl)cc(Cl)cc1-c1ccccc1`, the growth inhibition in test [1] is 12.8%; in test [2], 12.9%; in test [3] it was 37.9%; in test [4], 8.1%; in test [5], 28.6%; in test [6], 1.45%.
As for `CCC(C(=O)NC(C)c1ccc(-c2ccccc2)cc1)c1ccccc1` (stereo unspecified), the growth inhibition in test [1] is 5.1%; in test [2], 7.55%; in test [3], 10%; in test [4], 13.2%; in test [5] it was 12.5%; in test [6], -4.7%.
Regarding `CCCC[P+](C)(CC[P+](C)(c1ccccc1)c1ccccc1)c1ccccc1` (stereo unspecified), the growth inhibition in test [1] is 36.3%; in test [2], 80.8% (active); in test [3], 69%; in test [4], 96.5% (active); in test [5], 98.1% (active); in test [6] it was 37.3%.
As for `O=C1Nc2c(Cl)cc(Cl)cc2C1=O`, the growth inhibition is 7.9% in test [1]; 45.1% in test [2]; 37.7% in test [3]; -2.75% in test [4]; 38% in test [5]; 91.8% (active) in test [6].
In the case of `CN(C)C1=NC(NCc2ccccc2)(N(C)C)OC(N(C)C)=N1` (stereo unspecified), the growth inhibition was 1.95% in test [1]; 4.9% in test [2]; 0.55% in test [3]; 8.7% in test [4]; 13.7% in test [5]; 15.5% in test [6].
`NC(=O)CCC(Nc1c2ccccc2nc2ccccc12)C(=O)O` (stereo unspecified): the growth inhibition in test [1] was 23.1%; in test [2], 3.85%; in test [3], 15.7%; in test [4] it was 28.6%; in test [5], 1.4%; in test [6], 48.2%.
As to `CC(=O)c1cccc(NC(=O)C(=O)C(C(=O)c2ccccc2F)C2OC(=O)c3ccccc32)c1` (stereo unspecified), the growth inhibition in test [1] is 9.2%; in test [2] it was -7.2%; in test [3], -5.45%; in test [4] it was 3.7%; in test [5], -6.2%; in test [6] it was -4.05%.
Turning to `O=C(Oc1ccc(OC(=O)c2ccc([N+](=O)[O-])cc2)cc1)c1ccccc1`, the growth inhibition in test [1] was 9.85%; in test [2], -2.25%; in test [3], -1.4%; in test [4], 26.4%; in test [5] it was -3.05%; in test [6], 5.25%.
As to `CC1CCc2c(nc(C#N)c(=N)n2O)C1` (stereo unspecified), the growth inhibition is 8.25% in test [1]; -3.2% in test [2]; 6.8% in test [3]; -40.2% in test [4]; -12.2% in test [5]; -6.75% in test [6].
With `CC(C)=CCN1c2ccccc2NC(=O)CC1C` (stereo unspecified), the growth inhibition in test [1] was -24.1%; in test [2] it was -66.7%; in test [3], -6.55%; in test [4], 4.5%; in test [5], -10.9%; in test [6], -14.9%.
For the compound `O=c1[nH]c2ccccc2nc1/C=C\NC(=S)Nc1cc(Cl)ccc1Cl`, the growth inhibition in test [1] is -45.5%; in test [2], -32.1%; in test [3] it was -44.1%; in test [4], -14.8%; in test [5], -30.6%; in test [6], -40.1%.
For the compound `CC1(C)CC(C)(Br)C(Br)C(=O)C1C(O)(C(F)(F)F)C(F)(F)F` (stereo unspecified), the growth inhibition in test [1] was 99.5% (active); in test [2], 99.8% (active); in test [3], 99.8% (active); in test [4], 99.2% (active); in test [5], 99.6% (active); in test [6], 99.8% (active).
